# Screening data as filed in PubChem.
# This is a sample that favours compounds with a hit; in the whole collection about 2.1% have one here.
# FUS suppressor = rescues growth of FUS-expressing yeast; S. cerevisiae FUS-expressing, growth rescue, OD600, 24 h; Potency, µM (top dose mostly 76.6 µM), actives largely listed as activators; 390,000 tested, 0.24% active; AID 1347120;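 also: plate controls were DMSO vehicle for no effect and reference control for full effect; nearly all actives have a fitted effect of over 55% in size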
#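 Yeast FUS proteinopathy model; galactose-induced FUS (2%), starting OD 0.005. Cpds in dilution series, 24hr, 30C, 99% humidity. Abs 600 nm growth. Pos ctrl CP55940 (top 92uM final); neg ctrl DMSO.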
# Abeta yeast res = restores growth of yeast expressing A-beta42 peptide; yeast expressing A-beta42, growth rescue, OD600, 48 h; response scale: 0% DMSO, 100% iron-clioquinol control; Potency, µM (top dose mostly 46.1 µM), most hits filed as activators; 410,000 tested, 0.063% active; AID 1347071; also: nearly all actives have a fitted effect of over 55% in size
#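 Yeast growth medium received pinned compounds, then yeast cells expressing toxic A-beta were added; plates incubated at 30 C for 48 hr. Growth read as absorbance at 600 nm, normalized to DMSO and equimolar FeCl3 plus clioquinol controls.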
# PTAP TSG101 blk = blocks PTAP/TSG101 interaction to inhibit HIV-1 budding; Q99816; Fluorescence polarization, FITC-PTAP peptide / Tsg101 binding; Potency, µM (highest dose often 115 µM), inactives show top-dose activity change, negative = inhibition, hits mostly inhibitors; 340,000 tested, under 10 active; AID 493005; active = well fitted inhibition curve with a large enough effect in the main read-out, with a control signal flat, not every such curve was filed as active; inconclusive = small, poorly fitted or top-dose-only effect, or effect the other way, or a change in a side signal; inactive = no such curve, though single readings can be large or run the other way; also: % of control where 0% means no effect
# Target sequence (Q99816 whole entry, looked up): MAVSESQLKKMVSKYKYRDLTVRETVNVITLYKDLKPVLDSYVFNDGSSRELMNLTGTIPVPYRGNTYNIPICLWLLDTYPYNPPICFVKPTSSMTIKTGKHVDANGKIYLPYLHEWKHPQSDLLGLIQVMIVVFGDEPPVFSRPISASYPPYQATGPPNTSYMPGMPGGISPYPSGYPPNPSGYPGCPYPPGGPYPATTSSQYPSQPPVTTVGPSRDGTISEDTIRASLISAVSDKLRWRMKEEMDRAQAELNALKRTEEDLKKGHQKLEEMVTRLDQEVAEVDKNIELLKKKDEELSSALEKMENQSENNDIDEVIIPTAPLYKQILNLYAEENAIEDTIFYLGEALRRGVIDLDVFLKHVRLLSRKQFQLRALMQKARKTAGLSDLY
#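 Fluorescence anisotropy tracks displacement of a FITC-tagged PTAP peptide (50 nM) from the Tsg101 binding domain (10 uM), following a 20 min room-temperature incubation at pH 7.5.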
# TDP43 rescue = TDP-43 toxicity inhibition in yeast; 410,000 tested, 1.8% active; TDP-43 expressing yeast growth rescue, BacTiter-Glo, 24 h; Potency, µM (top dose mostly 46.1 µM), inactives show top-dose growth rescue (activation), actives largely listed as activators; also: % of control where 0% means no effect; nearly all actives have a fitted effect of over 50% in size
#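 Cell-based yeast growth screen: TDP-43 expression induced in galactose, inoculum OD600=0.02 after raffinose pregrowth to mid-log. Read-out BacTiter-Glo luminescence at 24 hr, 30 deg C; inhibition of toxicity seen as signal increase.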
# aSyn rescue = alpha-synuclein toxicity inhibition in yeast. 370,000 tested, 0.14% active. Potency, µM (titrated, usually from 46.1 µM), without a hit: top-dose growth rescue (activation), hits mostly activators. Yeast expressing alpha-synuclein, growth rescue, BacTiter-Glo, 24 h. AID 652106; also: % of control where 0% means no effect; nearly all actives have a fitted effect of over 65% in size
#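 Screening used galactose-induced yeast with toxic alpha-synuclein levels, exposed to compound for 24 hr at 30 deg C. Cell growth, read with BacTiter-Glo luminescence, gave the measured signal.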
# Numbers without * were called inactive; i = inactive; ? = inconclusive; . = no result shown; [ ] = remark or other dose. Unless noted, calls follow the shape of the dose curve; as a rule, active = well fitted curve in the direction sought with a large enough effect; inconclusive = small, poorly fitted or top-dose-only effect, or another doubt; inactive = no such curve, though single readings can be large; an effect the other way counts as inactive or inconclusive. Potency is read from the fitted curve at half-maximal effect.
SMILES,FUS suppressor,Abeta yeast res,PTAP TSG101 blk,TDP43 rescue,aSyn rescue
COc1ccc(OC)c(-c2nn(-c3ccccc3)cc2C(=O)N2CCc3ccccc3C2)c1,?,i,-3%,13µM*,-2%[1.84 µM]
O=C(CCCc1cccs1)Nc1nc2c(s1)CCCC2,i,?,-5%,13µM*,-15%
CN(Cc1ccccc1F)c1ncnc2sccc12,i,i,0%,?,3%
Cc1cccc(N2CCN(C(=O)c3c(C)oc4ncnc(N5CCOCC5)c34)CC2)c1C,i,i,.,20µM*,.
COc1cccc(C(=O)c2cn(CC(=O)Nc3cccc(Cl)c3C)c3nc(C)ccc3c2=O)c1,i,i,.,12%,.
Oc1ccc(Cl)cc1-c1cc(-c2ccco2)[nH]n1,i,i,-7%,-35%,-58%
N#Cc1c([N+](=O)[O-])cc([N+](=O)[O-])cc1S(=O)(=O)Cc1ccccc1,.,i,-6%,11µM*,-64%
NS(=O)(=O)c1cccc(NC(=O)CCSc2ccccc2Cl)c1,.,i,1%,9%,3%
O=C1CN(c2ccccc2)C(=O)N1,i,i,-1%,-9%,-1%
CC(O)(c1ccccc1)c1nc(/C=C/c2ccccc2)cs1 (centres undefined),i,i,.,35µM*,-27%
CCCCCCCC/C=C\CCCCCCCC(=O)NCCc1ccc(O)c(O)c1,?,i,-10%,22µM*,?
COc1ccc([N+](=O)[O-])cc1NC(=O)CSCc1ccccc1,i,i,9%,13µM*,8%
Cc1ccc(-c2nnc(Nc3cccc(Cl)c3)c3ccccc23)cc1S(=O)(=O)NCC1CCCO1 (centres undefined),?,i,.,10%,.
CC(=O)N1CCN(C(=O)CNC(=O)c2ccc(C)s2)CC1,i,i,0%,1%,-3%
CCOC(=O)c1cnc2ccc(C)cc2c1Nc1ccc(OCc2ccccc2Cl)cc1,i,i,.,22µM*,.
CCc1nc(SCC(=O)c2ccc3c(c2)OCCO3)c2ccccc2n1,i,i,-7%,18µM*,0%
O=C(O)c1ccc(N/N=C/C=C/c2ccccc2)cc1,i,i,3%,3.5µM*,-21%
Cc1ccc(C(=O)N2CCc3cc(CNC(=O)c4ccnn4C)ccc32)cc1,i,i,.,-7%,.
COc1ccc(Br)cc1CNC(=O)c1cc(=O)[nH]c2ccc(S(=O)(=O)N3CCCCC3C)cc12 (centres undefined),i,i,.,-11%,.
NC(=O)CSc1nc2cc3c(cc2c(=O)n1CCCCCC(=O)NCc1ccc2c(c1)OCO2)OCO3,i,i,.,18%,.
O=C(Nc1c(C(=O)c2ccccc2)oc2ccccc12)c1cc(=O)c2ccccc2o1,i,i,.,26%,.
CCOC(=O)c1sc(N)c(C(=O)Nc2ccccc2)c1C,i,i,-9%,13µM*,-7%
Cc1nc(N2CCN(c3ccccc3)CC2)nc2c1C(=O)CC(C)C2 (centres undefined),i,i,-7%,?,4%
COC(=O)c1ccccc1NC(=O)CSc1nnc(Cc2ccc(Cl)cc2)o1,i,i,-8%,25µM*,6%
Cc1ccc(S(=O)(=O)NOCc2ccccc2)cc1,i,i,1%,-16%,18µM*
SMILES,FUS suppressor,Abeta yeast res,PTAP TSG101 blk,TDP43 rescue,aSyn rescue
COc1ccc(/C=C/C(=O)c2ccc(C)c([N+](=O)[O-])c2)cc1O,.,i,-1%,22µM*,-55%
CC(C)Cn1c(-c2cccs2)nc2nc3ccccc3nc21,i,i,-3%,?,6%
O=c1c2cc(F)ccc2[nH]c(=S)n1Cc1ccc(F)cc1,i,i,-4%,19%,-1%
CC(=O)Nc1ccc(C(=O)CSc2nnc3ccc4ccccc4n23)cc1,i,i,.,-4%,.
Cc1ccc(CSc2ncc(Cl)c(C(=O)Nc3nnc(C)s3)n2)cc1,i,i,.,12%,.
Cc1ccc(Nc2nc(N)c([N+](=O)[O-])c(N3CCOCC3)n2)cc1C,i,?,0%,18µM*,9%
Cc1cc(N/N=C/c2ccc([N+](=O)[O-])o2)nc2ccccc12,i,i,3%,13µM*,0%
CCOC(=O)C1(C)C=C(Nc2cccc(C(=O)O)c2)C(=O)N1c1ccccc1 (centres undefined),i,i,.,9%,.
Cc1nnc(SCC(=O)Nc2cc(-c3cc(C)c(C)cc3C)nn2-c2ccccc2)s1,25µM*,i,-5%,?,1%
COc1cc2c(cc1OC)CN(C(=O)c1ccco1)CC2,?,i,-4%,-9%,0%
CCOc1ccc(-c2cc3c(=O)n(Cc4nc(-c5ccccc5OCC)oc4C)ccn3n2)cc1Cl,i,i,.,-42%,.
CN(Cc1cccs1)c1ncnc2sccc12,i,i,-2%,13µM*,11%
Cc1cc(C)cc(NC(=O)CSc2nc3c([nH]c4ccccc43)c(=O)n2-c2ccc(F)cc2)c1,i,i,.,-13%,-7%
CC1CCCN(c2nc3c(c(=O)n(C)c(=O)n3C)n2Cc2ccccc2)C1 (centres undefined),i,i,-5%,18µM*,19%
O=C(COc1ccc([N+](=O)[O-])cc1)Nc1cccc2cccnc12,i,i,.,?,0%
COc1ccc(N2CCN(C(=O)CCc3c(C)nc4cc(-c5cccc(F)c5)nn4c3C)CC2)cc1,i,i,.,11%,.
Cc1nc(N2CCC(C)CC2)c2c(C)c(C(=O)Nc3ccc4c(c3)OCCO4)sc2n1,i,i,0%,7.1µM*,3%
Cc1cc2ccccc2n1CCNC(=O)c1cccc(Cl)c1,i,i,.,14µM*,.
CCC1CN(C(=O)Nc2ccc(C(=O)O)cc2)c2cc(Cl)ccc2O1 (centres undefined),i,i,.,13µM*,.
O=C(CCn1cnc2onc(-c3ccc(F)cc3)c2c1=O)N1CCN(c2ccc(F)cc2)CC1,i,i,.,?,.
Cc1ccc(-c2cc(C(=O)NN=Cc3sccc3C)[nH]n2)cc1C,i,.,.,.,.
CCOC(=O)c1cccc(NC(=O)c2cc3c(Cl)nc4ccc(C)cc4c3s2)c1,i,i,.,18%,.
NS(=O)(=O)c1ccc(NC(=O)c2ccc(CSc3ccccc3)o2)cc1,i,i,-1%,-11%,3%
COc1ccc(C(=O)NNC(=S)NC(=O)C(C)(C)C)cc1,i,5.6µM*,-8%,-60%,?
CC(C)(C)c1ccc(OCCNC(=S)Nc2ccccc2)cc1,i,i,-12%,13µM*,-1%
CCc1ccccc1NC(=O)CSc1nc2ncccc2o1,i,i,.,19%,.
COCc1cc(N2CCOCC2)nc(SCc2ccc(Cl)cc2)n1,i,10µM*,-6%,-12%[0.397 µM],15%
O=C(Cn1nc(C(F)(F)F)c2c1CCC2)Nc1ccc(Cl)cc1,i,i,.,23%,.
CCCN(CCC)CCNC(=O)c1cc2c(=O)n(C)c3ccccc3c2n1C,i,i,-1%,-2%,11µM*
